# PubChem BioAssay
# Test: basal HepG2 mitochondrial membrane potential changes, profiling panel, cell-based, JC-1 fluorescence, 24 h, 100 nL compound (AID 1167); further: test concentration not given here
# Settings: higher = more signal
row,Structure (SMILES),z-score
1,COCC(=C=CC[C@H](O)c1cccc(OCCO)c1)C[C@H](O)COCc1ccccc1,-0.487
2,C=CCOC(=O)[C@H]1[C@@H]2C(=O)O[C@@H](c3ccccc3)[C@@H](c3ccccc3)N2[C@@H](c2ccc(OCCOC(=O)[C@H]3C[C@H]4C(=O)N[C@@H](CCCCNC(C)=O)C(=O)N4[C@H]3c3cccc(OCCO)c3)cc2)[C@]12C(=O)Nc1ccc(I)cc12,-1.91
3,Cc1c(NC(=O)/C(C#N)=C/c2ccccc2Cl)c(=O)n(-c2ccccc2)n1C,0.771
4,C=C(C(=O)CC[C@@H](OC(=O)c1ccccc1-c1ccccc1C(=O)O)c1ccccc1OCCO)C(C)C,-1.1
5,COc1ccc([Si](C)(C)[C@@H]2[C@@H](CC(=O)N3Cc4ccccc4C[C@H]3CO)O[C@]3(C(=O)N(Cc4ccc(N5CCC5=O)cc4)c4ccccc43)[C@H]2C)cc1,1.13
6,C=C[C@@H](OC)[C@H](OC(=O)Nc1ccc(OC)cc1)c1ccc(OC)c(O)c1,-0.733
7,CCOC(=O)C1=CCC(c2ccco2)N(S(=O)(=O)c2ccc(C)cc2)C1 (stereo unspecified),-0.843
8,C=CCNC(=O)[C@H]1[C@@H]2C(=O)O[C@@H](c3ccccc3)[C@@H](c3ccccc3)N2[C@@H](c2ccc(OCCO)cc2)[C@]12C(=O)N(C(=O)OCCOC)c1ccc(C#Cc3ccc(OC)cc3)cc12,-1.22
9,CN1C=C(C(=O)OCCS(C)(=O)=O)C(C(=O)OCCS(C)(=O)=O)=CC(c2ccc(CO)cc2)=CC1c1cccs1 (stereo unspecified),-0.963
10,COC(=O)C1N=C(c2ccc(OCCCO)cc2)N(c2ccccc2)O1 (stereo unspecified),0.684
11,CC(C)N1CC=CC23O[C@@H]4/C=C\CCCOC(=O)C4[C@H]2C(=O)N(CCCCCCO)[C@@H]3C1=O (stereo partly specified),1.14
